The record followed here is PubChem BioAssay (NCI).

SMILES strings stand for the structures. The panel holds about 79,000 compounds, 15% with a hit somewhere; the sample as a whole holds those more often. A number with no mark means an inactive call. Activity calls are given as the source filed them. Cut-off read from the data, not from the text of the source: active = growth inhibition above about 70%; inactive = the rest.

The nature of test [1]: NCI Yeast Anticancer Drug Screen. Data for the rad50 strain (AID 155).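 Note: 0% = growth of vehicle-only cultures of the same strain.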 The following applies: S. cerevisiae rad50 strain growth inhibition, active compounds read high. The essentials:
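Growth of the mutant yeast was measured after compound exposure and referenced to vehicle-treated cultures.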

Test [2] in a line: NCI Yeast Anticancer Drug Screen. Data for the mec2-1 strain (AID 157). The following applies: S. cerevisiae mec2-1 strain, active compounds read high. An outline of the steps: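 Strain: mec2-1 (DNA repair/cell cycle alteration). Compound exposure, then growth measured; inhibition expressed relative to vehicle.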
A short description of test [3]: NCI Yeast Anticancer Drug Screen. Data for the sgs1 mgt1 strain (AID 161).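 Note: 0% = growth of cultures given vehicle only.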 The following applies: S. cerevisiae sgs1 mgt1 strain, active compounds read high. An outline of the steps:
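Test agents were incubated with a DNA-repair-mutant yeast strain. Growth was then read and compared against vehicle-treated controls.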

Test [4] is described as follows: NCI Yeast Anticancer Drug Screen. Data for the cln2 rad14 strain (AID 165).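 Note: 0% = growth equal to vehicle treated cultures.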 The following applies: S. cerevisiae cln2 rad14 strain, active compounds read high. The essentials:
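Compounds are applied to the cln2 rad14 yeast strain, and growth is then compared with that of vehicle-treated cultures to give inhibition.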

The nature of test [5]: NCI Yeast Anticancer Drug Screen. Data for the bub3 strain (AID 167). The following applies: S. cerevisiae bub3 mutant strain, active compounds read high. An outline of the steps: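 Whole-cell yeast assay. The mutant strain was incubated with compounds, and growth inhibition was determined by comparison with vehicle-treated cells.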
The nature of test [6]: NCI Yeast Anticancer Drug Screen. Data for the mlh1 rad18 strain (AID 175). The following applies: S. cerevisiae mlh1 rad18 strain growth inhibition, active compounds read high. The essentials:
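Read-out is yeast growth inhibition, calculated against vehicle-only controls. The compound was applied to a strain engineered with DNA damage repair alterations.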

The mark [7] stands for this setting: at 5.0 µM (retest, dose inferred, filed as 0.5).
Setting [8] is: at 50.0 µM (retest, dose inferred, filed as 5.0).

For the molecule `COC(=O)c1c(C)cccc1C1CN=NC12Cc1ccc(C)c(C)c1C2=O` (stereo not given), the growth inhibition in test [1] (setting [7]) is 2%; in test [1] (setting [8]), 31%; in test [1] (at 50.0 µM), 61%; in test [2] (setting [7]), 0%; in test [2] (setting [8]) it was 47%; in test [2] (at 50.0 µM), 43.2%. Besides, the growth inhibition in test [3] (setting [7]) is 13%; in test [3] (setting [8]), 56%; in test [3] (at 50.0 µM), 68.5%; in test [4] (setting [7]), 1%; in test [4] (setting [8]), 44%; in test [4] (at 50.0 µM) it was 54.1%. Besides, the growth inhibition in test [5] (setting [7]) was 8%; in test [5] (setting [8]), 81% (active); in test [5] (at 50.0 µM), 78.7% (active); in test [6] (setting [7]), -1%; in test [6] (setting [8]) it was 57%; in test [6] (at 50.0 µM), 72.8% (active).
As for `Cc1ccc2ccc(C(Nc3ccccc3)c3ccncc3)c(O)c2n1` (stereo not given), the growth inhibition in test [1] (setting [7]) was -6%; in test [1] (setting [8]), 92% (active); in test [1] (at 50.0 µM) it was 90.8% (active); in test [2] (setting [7]), -2%; in test [2] (setting [8]), 95% (active); in test [2] (at 50.0 µM), 82.8% (active). Also, the growth inhibition in test [3] (setting [7]) was 4%; in test [3] (setting [8]) it was 87% (active); in test [3] (at 50.0 µM), 43.5%; in test [4] (setting [7]) it was -6%; in test [4] (setting [8]), 81% (active); in test [4] (at 50.0 µM) it was 49.3%. Besides, the growth inhibition is -7% in test [5] (setting [7]); 92% (active) in test [5] (setting [8]); 81.1% (active) in test [5] (at 50.0 µM); -5% in test [6] (setting [7]); 92% (active) in test [6] (setting [8]); 89% (active) in test [6] (at 50.0 µM).
As for `C[C@H](CCC(=O)O)[C@H]1CC[C@H]2[C@@H]3CC[C@@H]4C[C@H](O)CC[C@]4(C)[C@H]3C[C@H](O)[C@]12C`, the growth inhibition in test [1] (setting [7]) was -14%; in test [1] (setting [8]), 95% (active); in test [1] (at 50.0 µM) it was 99.2% (active); in test [2] (setting [7]), 1%; in test [2] (setting [8]), 98% (active); in test [2] (at 50.0 µM), 98.8% (active). Further, the growth inhibition is -1% in test [3] (setting [7]); 97% (active) in test [3] (setting [8]); 99.3% (active) in test [3] (at 50.0 µM); -34% in test [4] (setting [7]); 98% (active) in test [4] (setting [8]); 99.3% (active) in test [4] (at 50.0 µM). The growth inhibition in test [5] (setting [7]) was -16%; in test [5] (setting [8]), 99% (active); in test [5] (at 50.0 µM), 98.8% (active); in test [6] (setting [7]), -11%; in test [6] (setting [8]), 98% (active); in test [6] (at 50.0 µM), 99% (active).
For the molecule `Cn1nc2c(c(Cl)c1=O)Nc1ccccc1O2`, the growth inhibition is -32% in test [1] (setting [7]); -16% in test [1] (setting [8]); 0.85% in test [1] (at 50.0 µM); -9% in test [2] (setting [7]); -34% in test [2] (setting [8]); -30.4% in test [2] (at 50.0 µM). In addition, the growth inhibition is -20% in test [3] (setting [7]); -19% in test [3] (setting [8]); -24.8% in test [3] (at 50.0 µM); -8% in test [4] (setting [7]); -9% in test [4] (setting [8]); 23.1% in test [4] (at 50.0 µM). Further, the growth inhibition in test [5] (setting [7]) was -45%; in test [5] (setting [8]) it was -18%; in test [5] (at 50.0 µM), 1.35%; in test [6] (setting [7]) it was -25%; in test [6] (setting [8]), -14%; in test [6] (at 50.0 µM), -6.7%.
`Cc1ccc(C(C)C)c(O)c1N/N=C/c1cc(Cl)ccc1O`: the growth inhibition in test [1] (setting [7]) is 2%; in test [1] (setting [8]), 55%; in test [1] (at 50.0 µM) it was 73% (active); in test [2] (setting [7]), 3%; in test [2] (setting [8]) it was 25%; in test [2] (at 50.0 µM), -0.3%. Moreover, the growth inhibition is 1% in test [3] (setting [7]); 82% (active) in test [3] (setting [8]); 41.9% in test [3] (at 50.0 µM); 2% in test [4] (setting [7]); 26% in test [4] (setting [8]); -4.05% in test [4] (at 50.0 µM). The growth inhibition in test [5] (setting [7]) is 1%; in test [5] (setting [8]), 48%; in test [5] (at 50.0 µM), 58.1%; in test [6] (setting [7]) it was 2%; in test [6] (setting [8]), 83% (active); in test [6] (at 50.0 µM) it was 36.8%.
For the molecule `Cc1cccc(/C=N/NC(=S)Nc2ccccc2)n1`, the growth inhibition is -19% in test [1] (setting [7]); 99% (active) in test [1] (setting [8]); 89.2% (active) in test [1] (at 50.0 µM); -49% in test [2] (setting [7]); 99% (active) in test [2] (setting [8]); 92.8% (active) in test [2] (at 50.0 µM). In addition, the growth inhibition in test [3] (setting [7]) is -42%; in test [3] (setting [8]), 99% (active); in test [3] (at 50.0 µM) it was 91.2% (active); in test [4] (setting [7]), -37%; in test [4] (setting [8]), 99% (active); in test [4] (at 50.0 µM) it was 91.8% (active). Further, the growth inhibition in test [5] (setting [7]) was -42%; in test [5] (setting [8]) it was 100% (active); in test [5] (at 50.0 µM) it was 92% (active); in test [6] (setting [7]), -30%; in test [6] (setting [8]), 100% (active); in test [6] (at 50.0 µM), 89.3% (active).
On to `C/C=C1/C=CC2c3[nH]c4ccccc4c3CCN2C1` (stereo not given), for which the growth inhibition in test [1] (setting [7]) is -152%; in test [1] (setting [8]), -150%; in test [1] (at 50.0 µM), 5.35%; in test [2] (setting [7]) it was -51%; in test [2] (setting [8]), -57%; in test [2] (at 50.0 µM), -0.8%. In addition, the growth inhibition was -62% in test [3] (setting [7]); -67% in test [3] (setting [8]); 2.95% in test [3] (at 50.0 µM); -62% in test [4] (setting [7]); -72% in test [4] (setting [8]); 38% in test [4] (at 50.0 µM). Further, the growth inhibition in test [5] (setting [7]) was -73%; in test [5] (setting [8]), -81%; in test [5] (at 50.0 µM), -13.4%; in test [6] (setting [7]), -137%; in test [6] (setting [8]), -107%; in test [6] (at 50.0 µM), 13%.
With `CNC(=O)c1cccc2c(Nc3ccc(NS(C)(=O)=O)cc3OC)c3cccc(C)c3nc12`, the growth inhibition was 47% in test [1] (setting [7]); 93% (active) in test [1] (setting [8]); 75.8% (active) in test [1] (at 50.0 µM); 17% in test [2] (setting [7]); 95% (active) in test [2] (setting [8]); -0.8% in test [2] (at 50.0 µM). Also, the growth inhibition in test [3] (setting [7]) is 12%; in test [3] (setting [8]) it was 66%; in test [3] (at 50.0 µM), -4.45%; in test [4] (setting [7]), 30%; in test [4] (setting [8]), 57%; in test [4] (at 50.0 µM), -0.4%. The growth inhibition is 19% in test [5] (setting [7]); 91% (active) in test [5] (setting [8]); -37.2% in test [5] (at 50.0 µM); 19% in test [6] (setting [7]); 86% (active) in test [6] (setting [8]); -24.5% in test [6] (at 50.0 µM).
As for `Cc1ccc(/C=N\NC(=S)N/N=C/c2ccc(C)cc2)cc1`, the growth inhibition in test [1] (setting [7]) was -6%; in test [1] (setting [8]) it was 98% (active); in test [1] (at 50.0 µM) it was 30.3%; in test [2] (setting [7]), 2%; in test [2] (setting [8]), 99% (active); in test [2] (at 50.0 µM), 40%. Besides, the growth inhibition in test [3] (setting [7]) was 2%; in test [3] (setting [8]) it was 99% (active); in test [3] (at 50.0 µM), 74.8% (active); in test [4] (setting [7]) it was -43%; in test [4] (setting [8]), 98% (active); in test [4] (at 50.0 µM), 20%. The growth inhibition is -4% in test [5] (setting [7]); 99% (active) in test [5] (setting [8]); 94.5% (active) in test [5] (at 50.0 µM); 0% in test [6] (setting [7]); 98% (active) in test [6] (setting [8]); 59% in test [6] (at 50.0 µM).
For the molecule `CCOc1ccccc1C(=O)Nc1cc(C)nn1-c1ccccc1`, the growth inhibition in test [1] (setting [7]) was 5%; in test [1] (setting [8]) it was 4%; in test [1] (at 50.0 µM), 29.4%; in test [2] (setting [7]), 7%; in test [2] (setting [8]), 4%; in test [2] (at 50.0 µM), 99.2% (active). In addition, the growth inhibition in test [3] (setting [7]) is 7%; in test [3] (setting [8]) it was 6%; in test [3] (at 50.0 µM) it was 99.4% (active); in test [4] (setting [7]) it was 0%; in test [4] (setting [8]), -1%; in test [4] (at 50.0 µM), 98.8% (active). Further, the growth inhibition in test [5] (setting [7]) was -1%; in test [5] (setting [8]), -3%; in test [5] (at 50.0 µM) it was 99.3% (active); in test [6] (setting [7]) it was -1%; in test [6] (setting [8]), 0%; in test [6] (at 50.0 µM), 99.5% (active).
